From article PMC7862700, “An all-to-all approach to the identification of sequence-specific readers for epigenetic DNA modifications on cytosine”

How the values were obtained:
Assay in all cases: DAPPL (digital affinity profiling via proximity ligation, sequencing); 10 mM Tris-HCl pH 7.5, 50 mM NaCl, 1 mM DTT, 4% glycerol, room temperature, 30 min; GST-TFs on glutathione beads, 16-mer random dsDNA library, 0.1% formaldehyde crosslink after washing; high values mean tight binding
FLI1 = target: T1, FLI1 (Homo sapiens, UniProt Q01543 1-452); conditions: protein: recombinant; tags: N-terminal GST; dsDNA, one strand shown
T1 sequence: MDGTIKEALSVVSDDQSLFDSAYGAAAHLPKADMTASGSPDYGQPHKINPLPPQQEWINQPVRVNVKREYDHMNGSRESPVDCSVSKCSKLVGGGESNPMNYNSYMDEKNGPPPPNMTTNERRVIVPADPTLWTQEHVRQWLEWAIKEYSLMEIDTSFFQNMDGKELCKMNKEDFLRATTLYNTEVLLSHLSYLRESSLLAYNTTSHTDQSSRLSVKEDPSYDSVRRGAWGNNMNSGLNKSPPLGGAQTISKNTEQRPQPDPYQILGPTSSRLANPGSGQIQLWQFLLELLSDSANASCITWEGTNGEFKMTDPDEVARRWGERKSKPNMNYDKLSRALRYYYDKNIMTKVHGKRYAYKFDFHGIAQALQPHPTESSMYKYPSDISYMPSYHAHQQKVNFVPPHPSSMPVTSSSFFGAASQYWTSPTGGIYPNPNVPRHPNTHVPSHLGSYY
Summary of the method: (§1)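 Human transcription factors were made in yeast as GST fusions, captured on glutathione beads and barcoded with DNA. With a tag-only sample included, the pool was incubated with 200 nmole of a random double-stranded 16-mer DNA library in Tris/NaCl/DTT/glycerol buffer at room temperature for 30 min, then crosslinked with 0.1% formaldehyde after washing, ligated by proximity, amplified and sequenced. For binding signal, each hexamer's read frequency for a factor is divided by its frequency for the tag-only sample.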

ELK1 = target: T2, ELK1 (Homo sapiens, UniProt P19419 1-428); conditions: protein: recombinant; tags: N-terminal GST; dsDNA, one strand shown
T2 sequence: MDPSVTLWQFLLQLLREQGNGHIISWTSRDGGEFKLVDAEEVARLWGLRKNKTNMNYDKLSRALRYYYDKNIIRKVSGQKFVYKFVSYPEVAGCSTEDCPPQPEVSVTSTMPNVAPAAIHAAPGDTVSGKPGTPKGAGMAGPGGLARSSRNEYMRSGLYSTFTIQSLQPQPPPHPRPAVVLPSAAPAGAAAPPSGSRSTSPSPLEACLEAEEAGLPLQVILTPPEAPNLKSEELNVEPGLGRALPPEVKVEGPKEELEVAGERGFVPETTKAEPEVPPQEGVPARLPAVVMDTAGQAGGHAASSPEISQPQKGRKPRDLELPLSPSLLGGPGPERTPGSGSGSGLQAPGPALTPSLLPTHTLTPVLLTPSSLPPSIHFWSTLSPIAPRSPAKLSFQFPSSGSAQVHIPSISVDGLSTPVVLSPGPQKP
Summary of the method: as §1

GABPA = target: T3, GABPA (Homo sapiens, UniProt Q06546 1-454); conditions: protein: recombinant; tags: N-terminal GST; dsDNA, one strand shown
T3 sequence: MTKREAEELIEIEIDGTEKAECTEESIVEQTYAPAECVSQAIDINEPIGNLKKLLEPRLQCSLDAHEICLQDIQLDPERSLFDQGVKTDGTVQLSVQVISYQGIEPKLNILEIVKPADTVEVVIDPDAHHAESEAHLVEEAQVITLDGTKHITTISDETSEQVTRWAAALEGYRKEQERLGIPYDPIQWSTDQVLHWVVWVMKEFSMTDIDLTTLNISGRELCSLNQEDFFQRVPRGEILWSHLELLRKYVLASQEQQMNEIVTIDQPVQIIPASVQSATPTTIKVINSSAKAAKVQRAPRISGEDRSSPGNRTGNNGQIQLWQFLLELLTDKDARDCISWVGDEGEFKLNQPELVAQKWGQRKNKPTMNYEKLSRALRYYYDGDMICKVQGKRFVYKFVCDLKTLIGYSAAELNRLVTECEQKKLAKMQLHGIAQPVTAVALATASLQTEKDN
Summary of the method: as §1

ERG = target: T4, ERG (Homo sapiens, UniProt P11308 1-479); conditions: protein: recombinant; tags: N-terminal GST; dsDNA, one strand shown
T4 sequence: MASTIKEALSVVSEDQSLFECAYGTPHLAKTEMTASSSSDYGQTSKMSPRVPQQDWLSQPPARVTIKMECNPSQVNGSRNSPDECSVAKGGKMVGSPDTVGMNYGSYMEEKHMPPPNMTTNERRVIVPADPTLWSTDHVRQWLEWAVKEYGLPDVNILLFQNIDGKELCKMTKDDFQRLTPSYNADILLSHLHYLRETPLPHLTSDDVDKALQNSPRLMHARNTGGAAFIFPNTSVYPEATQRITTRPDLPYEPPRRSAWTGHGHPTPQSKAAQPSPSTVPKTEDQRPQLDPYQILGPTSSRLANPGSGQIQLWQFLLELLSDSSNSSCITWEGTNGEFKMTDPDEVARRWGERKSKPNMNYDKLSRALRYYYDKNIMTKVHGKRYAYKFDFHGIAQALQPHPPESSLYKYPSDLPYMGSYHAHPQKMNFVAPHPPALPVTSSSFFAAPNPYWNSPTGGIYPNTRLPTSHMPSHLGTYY
Summary of the method: as §1

ELF1 = ELF1 (Homo sapiens, UniProt P32519 1-619); conditions: protein: recombinant; tags: N-terminal GST; dsDNA, one strand shown
ELF1, sequence (P32519 whole entry): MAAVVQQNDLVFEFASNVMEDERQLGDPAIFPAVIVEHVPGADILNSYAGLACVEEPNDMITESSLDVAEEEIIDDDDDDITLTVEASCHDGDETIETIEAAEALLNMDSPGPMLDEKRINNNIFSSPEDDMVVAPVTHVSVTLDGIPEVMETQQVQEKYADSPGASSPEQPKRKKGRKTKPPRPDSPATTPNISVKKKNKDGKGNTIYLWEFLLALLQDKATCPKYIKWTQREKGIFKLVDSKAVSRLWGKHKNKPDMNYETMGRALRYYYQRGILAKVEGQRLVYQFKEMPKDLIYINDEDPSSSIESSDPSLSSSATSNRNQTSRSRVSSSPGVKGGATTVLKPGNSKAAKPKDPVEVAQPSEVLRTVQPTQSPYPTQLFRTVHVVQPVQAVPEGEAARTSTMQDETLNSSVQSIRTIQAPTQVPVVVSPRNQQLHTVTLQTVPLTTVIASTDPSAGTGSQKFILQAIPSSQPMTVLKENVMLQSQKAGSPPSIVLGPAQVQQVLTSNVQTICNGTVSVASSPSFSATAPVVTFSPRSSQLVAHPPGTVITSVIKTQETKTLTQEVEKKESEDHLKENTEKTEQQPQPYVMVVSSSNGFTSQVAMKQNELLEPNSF
Summary of the method: as §1

EHF = target: T5, EHF (Homo sapiens, UniProt Q9NZC4 1-300); conditions: protein: recombinant; tags: N-terminal GST; dsDNA, one strand shown
T5 sequence: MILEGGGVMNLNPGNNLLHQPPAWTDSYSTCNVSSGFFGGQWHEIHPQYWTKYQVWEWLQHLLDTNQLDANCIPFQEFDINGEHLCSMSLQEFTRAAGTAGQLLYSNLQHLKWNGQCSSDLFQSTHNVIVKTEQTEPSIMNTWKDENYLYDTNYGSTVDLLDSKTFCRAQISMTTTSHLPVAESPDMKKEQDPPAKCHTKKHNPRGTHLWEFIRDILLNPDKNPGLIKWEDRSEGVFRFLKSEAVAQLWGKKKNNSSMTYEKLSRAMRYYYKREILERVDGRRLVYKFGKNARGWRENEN
Summary of the method: as §1

SPI1 = SPI1 (Homo sapiens, UniProt P17947 1-270); conditions: protein: recombinant; tags: N-terminal GST; dsDNA, one strand shown
Summary of the method: as §1

SPIB = SPIB (Homo sapiens, UniProt Q01892 1-262); conditions: protein: recombinant; tags: N-terminal GST; dsDNA, one strand shown
SPIB, sequence (Q01892 whole entry): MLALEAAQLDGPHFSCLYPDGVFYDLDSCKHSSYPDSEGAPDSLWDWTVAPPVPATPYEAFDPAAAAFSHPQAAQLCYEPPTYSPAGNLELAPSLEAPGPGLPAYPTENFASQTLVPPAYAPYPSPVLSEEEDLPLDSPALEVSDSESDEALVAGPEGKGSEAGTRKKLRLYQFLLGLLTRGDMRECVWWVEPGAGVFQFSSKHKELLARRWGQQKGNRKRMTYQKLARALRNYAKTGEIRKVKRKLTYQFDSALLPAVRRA
Summary of the method: as §1

ELK3 = target: T6, ELK3 (Homo sapiens, UniProt P41970 1-407); conditions: protein: recombinant; tags: N-terminal GST; dsDNA, one strand shown
T6 sequence: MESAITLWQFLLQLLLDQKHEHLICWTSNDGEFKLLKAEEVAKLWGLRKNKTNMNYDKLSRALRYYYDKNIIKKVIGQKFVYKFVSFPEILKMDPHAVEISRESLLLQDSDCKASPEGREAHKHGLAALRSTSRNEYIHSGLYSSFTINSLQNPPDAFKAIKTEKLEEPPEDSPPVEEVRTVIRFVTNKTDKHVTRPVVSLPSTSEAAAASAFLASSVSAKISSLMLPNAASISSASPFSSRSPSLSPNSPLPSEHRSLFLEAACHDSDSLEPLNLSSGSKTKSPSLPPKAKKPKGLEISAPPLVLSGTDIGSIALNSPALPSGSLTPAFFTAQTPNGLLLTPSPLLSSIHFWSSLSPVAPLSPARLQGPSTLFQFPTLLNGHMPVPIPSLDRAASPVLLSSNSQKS
Summary of the method: as §1

FEV = target: T7, FEV (Homo sapiens, UniProt Q99581 1-238); conditions: protein: recombinant; tags: N-terminal GST; dsDNA, one strand shown
T7 sequence: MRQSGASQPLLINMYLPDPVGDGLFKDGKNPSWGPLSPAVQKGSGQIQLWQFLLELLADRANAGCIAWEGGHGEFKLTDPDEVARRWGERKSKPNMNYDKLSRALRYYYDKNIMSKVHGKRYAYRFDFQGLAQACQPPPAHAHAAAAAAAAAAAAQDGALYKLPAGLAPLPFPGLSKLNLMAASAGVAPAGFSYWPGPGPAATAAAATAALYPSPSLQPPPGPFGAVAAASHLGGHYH
Summary of the method: as §1

ETV5 = ETV5 (Homo sapiens, UniProt P41161 1-510); conditions: protein: recombinant; tags: N-terminal GST; dsDNA, one strand shown
ETV5, sequence (P41161 whole entry): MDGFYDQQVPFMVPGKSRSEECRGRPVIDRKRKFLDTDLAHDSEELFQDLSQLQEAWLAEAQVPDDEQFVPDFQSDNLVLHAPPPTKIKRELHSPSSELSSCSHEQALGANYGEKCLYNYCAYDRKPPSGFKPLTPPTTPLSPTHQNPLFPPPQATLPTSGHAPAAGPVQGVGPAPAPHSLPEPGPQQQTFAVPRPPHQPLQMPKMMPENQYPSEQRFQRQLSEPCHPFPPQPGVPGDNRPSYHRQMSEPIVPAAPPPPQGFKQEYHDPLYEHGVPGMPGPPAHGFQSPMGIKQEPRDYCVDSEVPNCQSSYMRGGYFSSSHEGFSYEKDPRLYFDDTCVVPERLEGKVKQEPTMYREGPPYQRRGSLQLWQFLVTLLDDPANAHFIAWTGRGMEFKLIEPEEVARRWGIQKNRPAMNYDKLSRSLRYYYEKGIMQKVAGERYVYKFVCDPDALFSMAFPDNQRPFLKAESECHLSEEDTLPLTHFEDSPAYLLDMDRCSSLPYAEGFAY
Summary of the method: as §1

HSF1 = HSF1 (Homo sapiens, UniProt Q00613 1-529); conditions: protein: recombinant; tags: N-terminal GST; chain copies: 3; dsDNA, one strand shown
HSF1, sequence (Q00613 whole entry): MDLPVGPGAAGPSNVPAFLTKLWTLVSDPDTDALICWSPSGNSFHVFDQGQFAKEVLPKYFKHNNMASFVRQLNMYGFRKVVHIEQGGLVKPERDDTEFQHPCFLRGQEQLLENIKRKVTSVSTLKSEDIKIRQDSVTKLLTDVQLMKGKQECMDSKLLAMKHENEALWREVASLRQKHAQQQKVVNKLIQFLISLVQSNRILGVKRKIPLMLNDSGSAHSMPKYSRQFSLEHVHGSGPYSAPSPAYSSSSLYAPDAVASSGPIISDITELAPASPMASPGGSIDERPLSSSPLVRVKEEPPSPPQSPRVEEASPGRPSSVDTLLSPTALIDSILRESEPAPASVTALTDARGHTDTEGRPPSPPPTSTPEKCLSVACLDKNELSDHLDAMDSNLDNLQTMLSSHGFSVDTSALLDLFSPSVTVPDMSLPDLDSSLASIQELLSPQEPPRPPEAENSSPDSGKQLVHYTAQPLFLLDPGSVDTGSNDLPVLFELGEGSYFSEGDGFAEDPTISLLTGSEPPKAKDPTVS
Summary of the method: as §1

SPIC = target: T8, SPIC (Homo sapiens, UniProt Q8N5J4 1-248); conditions: protein: recombinant; tags: N-terminal GST; dsDNA, one strand shown
T8 sequence: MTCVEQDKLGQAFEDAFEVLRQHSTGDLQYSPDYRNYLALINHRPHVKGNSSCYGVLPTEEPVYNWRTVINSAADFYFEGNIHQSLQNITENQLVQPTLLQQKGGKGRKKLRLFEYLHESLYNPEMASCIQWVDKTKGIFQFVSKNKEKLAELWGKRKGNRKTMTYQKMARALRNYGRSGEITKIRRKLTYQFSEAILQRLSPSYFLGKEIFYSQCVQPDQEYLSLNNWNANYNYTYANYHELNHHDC
Summary of the method: as §1

ELF4 = ELF4 (Homo sapiens, UniProt Q99607 1-663); conditions: protein: recombinant; tags: N-terminal GST; dsDNA, one strand shown
ELF4, sequence (Q99607 whole entry): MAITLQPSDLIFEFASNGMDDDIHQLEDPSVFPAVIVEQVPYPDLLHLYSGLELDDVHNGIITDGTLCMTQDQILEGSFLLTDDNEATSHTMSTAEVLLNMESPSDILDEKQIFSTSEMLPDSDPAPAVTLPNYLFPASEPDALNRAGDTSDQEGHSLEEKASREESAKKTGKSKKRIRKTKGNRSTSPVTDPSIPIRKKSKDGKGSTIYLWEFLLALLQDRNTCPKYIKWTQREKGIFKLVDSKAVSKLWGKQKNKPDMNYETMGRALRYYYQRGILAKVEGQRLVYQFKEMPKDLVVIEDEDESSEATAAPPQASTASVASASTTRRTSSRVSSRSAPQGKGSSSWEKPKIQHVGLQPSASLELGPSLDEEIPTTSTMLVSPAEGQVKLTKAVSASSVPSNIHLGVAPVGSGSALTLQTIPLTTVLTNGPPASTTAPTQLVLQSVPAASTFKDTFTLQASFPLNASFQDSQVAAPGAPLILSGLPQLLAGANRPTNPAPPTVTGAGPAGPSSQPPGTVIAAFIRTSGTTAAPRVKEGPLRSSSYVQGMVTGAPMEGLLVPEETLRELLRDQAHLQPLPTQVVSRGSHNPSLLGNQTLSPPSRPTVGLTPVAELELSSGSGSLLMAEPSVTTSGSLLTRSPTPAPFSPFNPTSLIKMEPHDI
Summary of the method: as §1

ELK4 = target: T9, ELK4 (Homo sapiens, UniProt P28324-2 1-405); conditions: protein: recombinant; tags: N-terminal GST; dsDNA, one strand shown
T9 sequence: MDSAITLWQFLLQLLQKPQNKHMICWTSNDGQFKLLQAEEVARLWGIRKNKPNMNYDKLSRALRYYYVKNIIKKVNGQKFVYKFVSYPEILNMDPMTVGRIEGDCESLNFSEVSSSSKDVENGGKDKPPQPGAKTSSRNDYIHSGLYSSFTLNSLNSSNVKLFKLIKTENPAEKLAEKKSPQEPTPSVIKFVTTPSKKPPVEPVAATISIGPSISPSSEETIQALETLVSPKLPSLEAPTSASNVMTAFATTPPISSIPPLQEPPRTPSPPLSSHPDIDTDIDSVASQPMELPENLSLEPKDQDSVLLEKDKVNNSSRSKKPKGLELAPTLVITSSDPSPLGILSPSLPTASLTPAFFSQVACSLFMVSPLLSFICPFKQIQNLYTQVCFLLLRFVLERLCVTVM
Summary of the method: as §1

ETV2 = target: T10, ETV2 (Homo sapiens, UniProt O00321 1-342); conditions: protein: recombinant; tags: N-terminal GST; dsDNA, one strand shown
T10 sequence: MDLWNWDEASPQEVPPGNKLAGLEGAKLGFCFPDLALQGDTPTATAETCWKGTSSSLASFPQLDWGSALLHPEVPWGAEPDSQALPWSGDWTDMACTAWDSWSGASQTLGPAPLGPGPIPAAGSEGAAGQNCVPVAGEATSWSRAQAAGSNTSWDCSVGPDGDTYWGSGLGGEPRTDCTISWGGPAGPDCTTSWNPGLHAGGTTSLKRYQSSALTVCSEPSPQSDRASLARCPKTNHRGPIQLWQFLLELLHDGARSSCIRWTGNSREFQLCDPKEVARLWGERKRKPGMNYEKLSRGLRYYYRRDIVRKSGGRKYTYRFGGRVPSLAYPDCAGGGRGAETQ
Summary of the method: as §1

ELF3 = target: T11, ELF3 (Homo sapiens, UniProt P78545 1-371); conditions: protein: recombinant; tags: N-terminal GST; dsDNA, one strand shown
T11 sequence: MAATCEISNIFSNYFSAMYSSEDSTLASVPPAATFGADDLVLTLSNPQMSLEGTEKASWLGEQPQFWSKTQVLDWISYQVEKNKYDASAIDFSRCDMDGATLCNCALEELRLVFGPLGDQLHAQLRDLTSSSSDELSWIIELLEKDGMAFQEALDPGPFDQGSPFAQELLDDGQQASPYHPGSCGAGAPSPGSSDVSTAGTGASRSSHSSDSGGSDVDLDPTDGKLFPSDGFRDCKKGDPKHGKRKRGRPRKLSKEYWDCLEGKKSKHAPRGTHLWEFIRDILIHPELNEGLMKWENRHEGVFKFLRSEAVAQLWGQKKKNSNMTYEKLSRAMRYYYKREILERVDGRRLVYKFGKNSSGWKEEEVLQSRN
Summary of the method: as §1

CRX = CRX (Homo sapiens, UniProt O43186 1-299); conditions: protein: recombinant; tags: N-terminal GST; dsDNA, one strand shown
CRX, sequence (O43186 whole entry): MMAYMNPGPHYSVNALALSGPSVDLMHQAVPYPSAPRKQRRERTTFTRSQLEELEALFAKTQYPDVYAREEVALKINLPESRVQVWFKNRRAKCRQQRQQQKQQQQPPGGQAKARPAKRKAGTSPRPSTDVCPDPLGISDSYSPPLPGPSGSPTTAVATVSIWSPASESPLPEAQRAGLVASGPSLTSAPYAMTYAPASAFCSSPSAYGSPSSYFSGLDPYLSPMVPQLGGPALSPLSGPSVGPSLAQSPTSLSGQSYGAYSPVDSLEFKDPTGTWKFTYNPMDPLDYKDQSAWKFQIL
Summary of the method: as §1

ETV1 = ETV1 (Homo sapiens, UniProt P50549 1-477); conditions: protein: recombinant; tags: N-terminal GST; dsDNA, one strand shown
ETV1, sequence (P50549 whole entry): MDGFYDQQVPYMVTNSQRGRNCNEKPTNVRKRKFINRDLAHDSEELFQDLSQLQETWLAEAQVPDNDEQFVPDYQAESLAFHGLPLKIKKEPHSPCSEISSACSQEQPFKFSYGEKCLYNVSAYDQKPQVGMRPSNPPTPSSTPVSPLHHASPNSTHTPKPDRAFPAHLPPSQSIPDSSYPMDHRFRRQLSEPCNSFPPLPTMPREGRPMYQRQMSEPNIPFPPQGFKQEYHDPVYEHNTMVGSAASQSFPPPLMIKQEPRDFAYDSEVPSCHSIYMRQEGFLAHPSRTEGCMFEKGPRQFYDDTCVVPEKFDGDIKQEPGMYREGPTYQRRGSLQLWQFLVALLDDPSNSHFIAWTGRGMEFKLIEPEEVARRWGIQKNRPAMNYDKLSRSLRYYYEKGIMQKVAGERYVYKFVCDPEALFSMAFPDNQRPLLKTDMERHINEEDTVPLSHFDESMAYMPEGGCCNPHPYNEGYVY
Summary of the method: as §1

## CTTTTA
FLI1
  binding signal: 1.41 fold enrichment (6-mer frequency, TF over GST control)
ELK1
  binding signal: 1.28 fold enrichment (6-mer frequency, TF over GST control)
GABPA
  binding signal: 1.41 fold enrichment (6-mer frequency, TF over GST control)
ERG
  binding signal: 1.28 fold enrichment (6-mer frequency, TF over GST control)
ELF1
  binding signal: 1.29 fold enrichment (6-mer frequency, TF over GST control)
EHF
  binding signal: 1.28 fold enrichment (6-mer frequency, TF over GST control)
SPI1
  binding signal: 1.4 fold enrichment (6-mer frequency, TF over GST control)
SPIB
  binding signal: 1.35 fold enrichment (6-mer frequency, TF over GST control)
ELK3
  binding signal: 1.4 fold enrichment (6-mer frequency, TF over GST control)
FEV
  binding signal: 1.36 fold enrichment (6-mer frequency, TF over GST control)
ETV5
  binding signal: 1.29 fold enrichment (6-mer frequency, TF over GST control)
HSF1
  binding signal: 1.3 fold enrichment (6-mer frequency, TF over GST control)
SPIC
  binding signal: 1.49 fold enrichment (6-mer frequency, TF over GST control)
ELF4
  binding signal: 1.43 fold enrichment (6-mer frequency, TF over GST control)
ELK4
  binding signal: 1.21 fold enrichment (6-mer frequency, TF over GST control)
ETV2
  binding signal: 1.28 fold enrichment (6-mer frequency, TF over GST control)
ELF3
  binding signal: 1.34 fold enrichment (6-mer frequency, TF over GST control)
CRX
  binding signal: 1.61 fold enrichment (6-mer frequency, TF over GST control)
ETV1
  binding signal: 1.41 fold enrichment (6-mer frequency, TF over GST control)
